The values that follow come from PubChem BioAssay (NCATS).

A short description of experiment [1]: P-glycoprotein substrates identified in KB-8-5-11 adenocarcinoma cell line, qHTS therapeutic library screen (AID 1346987). Note: nearly all actives have a fitted effect of over 65% in size. Note: potency is the fitted concentration of half-maximal effect. In short, it runs like this:
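P-gp-mediated resistance screen: KB-8-5-11 cells treated 72 h with compounds in dose-response. CellTiter-Glo viability.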

A short description of experiment [2]: qHTS of pediatric cancer cell lines to identify multiple opportunities for drug repurposing: Primary screen for TC32 cells (AID 1347089). Note: nearly all actives have a fitted effect of over 60% in size. Note: potency is the fitted concentration of half-maximal effect. An outline of the steps:
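Measured quantity: luminescence from CellTiter-Glo, reflecting metabolically active TC32 cells following 48 h of compound. Curves came straight from multi-point titrations, with 8 or 11 points in primary and 11 in confirmatory screening.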
(In general: In qHTS, concentration-response curves come from the screen itself.)

Experiment [3] in a line: qHTS of pediatric cancer cell lines to identify multiple opportunities for drug repurposing: Primary screen for DAOY cells (AID 1347090). Note: nearly all actives have a fitted effect of over 55% in size. Note: potency is the fitted concentration of half-maximal effect. An outline of the steps: (§1)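 Cell viability, CellTiter-Glo luminescence; 500-1,000 cells/well, 8- or 11-point titration, 48 h compound exposure at 37 degrees C, 5% CO2. Controls: DMSO neutral, bortezomib 2.3 µM final as positive.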
Experiment [4] can be described thus: qHTS of pediatric cancer cell lines to identify multiple opportunities for drug repurposing: Primary screen for SJ-GBM2 cells (AID 1347091). Note: potency is the fitted concentration of half-maximal effect. An outline of the steps: as §1
Experiment [5] is described as follows: qHTS of pediatric cancer cell lines to identify multiple opportunities for drug repurposing: Primary screen for A673 cells (AID 1347092). Note: nearly all actives have a fitted effect of over 45% in size. Note: potency is the fitted concentration of half-maximal effect. In short, it runs like this:
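Cells are plated, rested 5 h, dosed by pintool, incubated 48 h, then lysed with CellTiter-Glo and read by luminescence. DMSO is the neutral control; bortezomib at 2.3 uM final is the positive control.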

Experiment [6] in a line: NS1 protein of Zika virus - qHTS assay to identify small molecule inhibitors in human HEK 293 cells (AID 1347053). Note: nearly all actives have a fitted effect of over 55% in size. Note: potency is the fitted concentration of half-maximal effect. In short, it runs like this:
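HEK 293; 20 h pre-culture, 37 C/5% CO2; cpd 1 h pre-infection; ZIKV MR766, MOI = 0.5, 24 h, 37 C; TR-FRET NS1 readout (two anti-NS1 Abs); norm. to no-virus vs infected.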

Experiment [7] deals with Atrial natriuretic peptide receptor 2 (Homo sapiens) (UniProt P20594). The experiment is described as follows: Natriuretic polypeptide receptor (hNpr2) antagonism - Pilot subtype selectivity assay (AID 1347050; calls by dose curve). In short, it runs like this: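 Pilot selectivity screen against hNpr2: HEK293 cGMP-sensor cells are treated with LOPAC1280 compounds, then with hNppC peptide at 1 nM final. The cGMP-driven luminescence change over 20 min at room temperature is the read-out.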
Chain of Atrial natriuretic peptide receptor 2 (Homo sapiens) (P20594 whole entry, looked up): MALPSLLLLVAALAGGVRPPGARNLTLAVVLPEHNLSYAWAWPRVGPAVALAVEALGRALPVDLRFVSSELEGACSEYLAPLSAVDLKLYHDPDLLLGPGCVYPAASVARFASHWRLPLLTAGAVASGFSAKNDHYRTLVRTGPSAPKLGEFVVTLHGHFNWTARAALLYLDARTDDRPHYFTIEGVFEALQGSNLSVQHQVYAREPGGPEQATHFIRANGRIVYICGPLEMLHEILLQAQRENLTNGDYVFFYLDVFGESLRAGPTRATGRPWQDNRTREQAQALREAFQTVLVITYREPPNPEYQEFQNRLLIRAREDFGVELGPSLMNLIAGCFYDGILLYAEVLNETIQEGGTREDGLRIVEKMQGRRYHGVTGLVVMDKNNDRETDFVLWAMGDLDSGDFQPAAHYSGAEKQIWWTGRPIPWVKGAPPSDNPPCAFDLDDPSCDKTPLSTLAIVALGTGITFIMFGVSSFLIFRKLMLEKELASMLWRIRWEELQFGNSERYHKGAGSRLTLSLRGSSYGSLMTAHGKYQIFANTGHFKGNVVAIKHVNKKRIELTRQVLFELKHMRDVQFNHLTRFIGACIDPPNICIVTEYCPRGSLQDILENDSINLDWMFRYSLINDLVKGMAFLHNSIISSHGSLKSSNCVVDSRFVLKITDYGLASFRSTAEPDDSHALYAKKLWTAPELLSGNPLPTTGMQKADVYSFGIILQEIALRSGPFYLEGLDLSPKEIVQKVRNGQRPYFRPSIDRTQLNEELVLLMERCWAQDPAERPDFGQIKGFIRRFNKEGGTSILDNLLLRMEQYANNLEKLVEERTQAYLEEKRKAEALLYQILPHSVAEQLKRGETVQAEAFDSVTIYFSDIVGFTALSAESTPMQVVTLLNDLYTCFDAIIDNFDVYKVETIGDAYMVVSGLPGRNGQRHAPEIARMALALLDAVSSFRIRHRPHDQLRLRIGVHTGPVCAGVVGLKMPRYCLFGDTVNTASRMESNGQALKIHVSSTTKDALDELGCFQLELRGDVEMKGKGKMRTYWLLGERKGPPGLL

The target of experiment [8] is Tyrosine-protein phosphatase non-receptor type substrate 1 (Homo sapiens) + Leukocyte surface antigen CD47 (Homo sapiens) (UniProt P78324+Q08722). The experiment is described as follows: CD47-SIRPalpha protein protein interaction - Alpha assay qHTS validation (AID 1347059).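 Note: bead proximity luminescence from CD47 binding SIRPalpha after compound preincubation with SIRPalpha.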 An outline of the steps: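 Binding is measured by AlphaScreen proximity: Ni-NTA acceptor beads capture His-CD47, streptavidin donor beads capture biotin-SIRPalpha. Each of three additions (SIRPalpha with compound, CD47, beads) incubates 30 min at room temperature protected from light.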
Chain of Tyrosine-protein phosphatase non-receptor type substrate 1 (Homo sapiens) + Leukocyte surface antigen CD47 (Homo sapiens) (P78324 whole entry, looked up): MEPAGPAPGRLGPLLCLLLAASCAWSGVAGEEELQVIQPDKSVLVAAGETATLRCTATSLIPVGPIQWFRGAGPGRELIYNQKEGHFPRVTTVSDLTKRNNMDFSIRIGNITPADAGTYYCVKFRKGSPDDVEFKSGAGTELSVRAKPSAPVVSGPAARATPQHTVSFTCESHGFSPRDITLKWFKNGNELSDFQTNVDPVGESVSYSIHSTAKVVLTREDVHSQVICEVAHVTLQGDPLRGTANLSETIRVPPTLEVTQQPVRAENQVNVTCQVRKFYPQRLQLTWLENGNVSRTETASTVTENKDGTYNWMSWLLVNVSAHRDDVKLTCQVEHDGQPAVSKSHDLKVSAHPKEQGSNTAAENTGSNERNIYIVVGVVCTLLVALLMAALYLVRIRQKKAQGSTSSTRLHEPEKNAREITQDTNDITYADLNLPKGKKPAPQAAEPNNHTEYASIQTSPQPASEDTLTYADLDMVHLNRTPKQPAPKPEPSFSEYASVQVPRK
Chain of Tyrosine-protein phosphatase non-receptor type substrate 1 (Homo sapiens) + Leukocyte surface antigen CD47 (Homo sapiens) (Q08722 whole entry, looked up): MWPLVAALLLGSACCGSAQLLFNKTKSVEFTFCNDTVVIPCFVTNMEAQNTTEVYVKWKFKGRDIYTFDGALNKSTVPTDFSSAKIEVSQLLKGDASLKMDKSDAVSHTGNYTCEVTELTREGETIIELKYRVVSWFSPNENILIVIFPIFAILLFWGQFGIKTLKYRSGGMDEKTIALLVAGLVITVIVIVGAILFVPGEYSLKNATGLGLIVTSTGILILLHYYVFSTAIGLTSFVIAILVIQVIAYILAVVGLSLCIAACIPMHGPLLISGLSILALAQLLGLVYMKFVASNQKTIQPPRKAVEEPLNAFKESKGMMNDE

Experiment [9] addresses Parathyroid hormone/parathyroid hormone-related peptide receptor (Homo sapiens) (UniProt Q03431). The experiment is described as follows: qHTS for PTHR1 Agonists: Optimization Screen against the NCGC LOPAC library (AID 1347079).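 Note: GloSensor cAMP luminescence in HEK-293 GP2 cells expressing human PTHR1 with IBMX.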 In short, it runs like this:
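Compounds were tested across a qHTS titration. PTHR1-expressing GP2 cells report cAMP rises via GloSensor luminescence after 1 hr compound exposure at 37C with IBMX present.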

Each structure is given as a SMILES string. “And” between values parts separate entries of the source, which are not always exact repeats. Equal values may be shown once. Records with an inconclusive call do not appear. The source made the active and inactive calls. Unless noted, calls come from the whole dose curve; as a rule, active = well fitted curve in the direction sought with a large enough effect; inconclusive = small, poorly fitted or top-dose-only effect, or another doubt; inactive = no such curve, though single readings can be large; an effect the other way counts as inactive or inconclusive.

Chain of Parathyroid hormone/parathyroid hormone-related peptide receptor (Homo sapiens) (Q03431 whole entry, looked up): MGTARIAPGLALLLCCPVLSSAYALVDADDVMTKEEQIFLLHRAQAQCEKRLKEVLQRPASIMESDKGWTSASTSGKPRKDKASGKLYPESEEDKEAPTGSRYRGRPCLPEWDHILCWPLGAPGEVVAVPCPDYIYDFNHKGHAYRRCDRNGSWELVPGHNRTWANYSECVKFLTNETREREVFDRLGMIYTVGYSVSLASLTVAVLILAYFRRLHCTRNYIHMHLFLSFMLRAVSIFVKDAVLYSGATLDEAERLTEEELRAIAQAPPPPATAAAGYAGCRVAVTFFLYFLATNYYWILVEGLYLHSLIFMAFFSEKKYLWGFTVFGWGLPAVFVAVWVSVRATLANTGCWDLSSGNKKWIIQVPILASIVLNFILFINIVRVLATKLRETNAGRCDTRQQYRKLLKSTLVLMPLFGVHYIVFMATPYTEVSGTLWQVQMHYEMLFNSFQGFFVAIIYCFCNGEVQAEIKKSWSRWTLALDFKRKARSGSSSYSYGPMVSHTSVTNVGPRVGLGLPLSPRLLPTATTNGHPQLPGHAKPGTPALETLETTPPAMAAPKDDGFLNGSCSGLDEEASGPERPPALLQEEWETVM

As for `CCc1cc(S(=O)(=O)O)c2cc(C(C)C)cccc1-2`, the Potency result in experiment [1], in experiment [2], in [3] and in experiment [4] was “inactive” throughout.
In the case of `CC(=O)Nc1ccn(C2COC(COC(=O)c3ccccc3)O2)c(=O)n1` (centres undefined), the Potency result in experiment [1], in [3] and in [4] was “inactive” in each case. For the same compound, the Potency in [2] was 1.67 µM (active); in [5], 1.33 µM (active).
As for `O=C(Oc1ccccc1)c1cccc(C(=O)Oc2ccccc2)c1`, the Potency entry in experiment [1], in [2], in experiment [3], in experiment [4] and in experiment [5] was “inactive” in each case.
As to `O=C(O)Cc1ccccc1Oc1ccc(Cl)cc1Cl`, the Potency entry in experiment [1], in [6], in [3], in [4] and in [5] was “inactive” throughout.
On to `O=C(Nc1ccc(S(=O)(=O)N2CCOCC2)cc1)c1cc(Cl)ccc1NS(=O)(=O)c1ccc(Cl)s1`, for which the Potency result in [1], in experiment [6], in experiment [2] and in experiment [5] was “inactive” throughout.
As for `O=P(O)(O)OCC(O)CO` (centres undefined), the Potency result in experiment [1], in experiment [6], in [2], in [3], in [4] and in experiment [5] was “inactive” throughout.
For the compound `Cc1cc2nc3ccc(=[N+](C)C)cc-3sc2cc1N`, the Potency in [1] was 6.51 µM (active); in [2], 2.97 µM (active); in [3], 13.3 µM (active); in experiment [4] it was 21.1 µM (active); in experiment [5], 10.6 µM (active).
As for `CC1c2ccccc2CN1NC(=O)c1ccc(Cl)c(S(N)(=O)=O)c1` (centres undefined), the Potency result in experiment [1], in [6], in experiment [2], in experiment [4] and in experiment [5] was “inactive” in each case.
As for `C[C@H]1NCc2cc(-c3ccc4c(=O)c(C(=O)O)cn(C5CC5)c4c3OC(F)F)ccc21`, the Potency entry in [1], in [6], in [2], in [4] and in [5] was “inactive” in each case.
With `Cc1c(C)c2c(c(C)c1OC(=O)CCC(=O)OCCO)CC[C@@](C)(CCC[C@H](C)CCC[C@H](C)CCCC(C)C)O2`, the Potency entry in [1], in experiment [6] and in experiment [4] was “inactive” throughout.
Regarding `C=CC[N+]1([C@H]2C[C@H]3[C@@H]4CC[C@H]5C[C@H](OC(C)=O)[C@@H](N6CCCCC6)C[C@]5(C)[C@H]4CC[C@]3(C)[C@H]2OC(=O)CC)CCCCC1`, the Potency entry in [1], in [6], in experiment [2], in experiment [4] and in [5] was “inactive” throughout.
With `O=C1NCCN1CCN1CCC(c2cn(-c3ccc(F)cc3)c3ccc(Cl)cc23)CC1`, the Potency is 18.4 µM (active) and 20.6 µM (active) in [1]; 7.08 µM (active) in experiment [6]; 10.6 µM (active) in experiment [4].
`Nc1ccc(O)cc1`: the Potency result in experiment [1], in experiment [2], in experiment [3], in experiment [4] and in experiment [5] was “inactive” throughout.
As for `O=C(Nc1ccc(Cl)cc1)Nc1ccc(Cl)c(Cl)c1`, the values for the Potency in [1] and in [4] were 6.51 µM (active) and 11.9 µM (active), respectively. For the same compound, the Potency entry in experiment [6] is “inactive”.
Turning to `OC1(c2ccc(Cl)c(C(F)(F)F)c2)CCN(CCCC(c2ccc(F)cc2)c2ccc(F)cc2)CC1`, the Potency was 23.1 µM (active) and 20.6 µM (active) in [1]; 16.7 µM (active) in experiment [2]; 10.6 µM (active) in [5].
As to `O=C(O)c1ccccc1Nc1cc(Cl)ccc1C(=O)O`, the Potency entry in experiment [1], in [6], in experiment [2], in [4] and in experiment [5] was “inactive” each time.
As to `NCC(=O)O`, the Potency result in experiment [1], in experiment [2], in experiment [3], in [4] and in experiment [5] was “inactive” each time.
As to `CC1(C)S[C@@H]2[C@H](NC(=O)C(c3ccccc3)S(=O)(=O)O)C(=O)N2[C@H]1C(=O)O` (some centres undefined), the Potency entry in [1], in experiment [2], in [3], in [4] and in [5] was “inactive” each time.
`CC(C)=CCNc1ncnc2c1ncn2[C@@H]1O[C@H](CO)[C@@H](O)[C@H]1O`: the results for the Potency in experiment [1], in experiment [2] and in experiment [5] were 5.8 µM (active), 5.92 µM (active) and 2.66 µM (active), respectively. In addition, the Potency result in [6] was “inactive”.
Consider `CCCCCC(=O)O[C@]1(C(C)=O)CC[C@H]2[C@@H]3CCC4=CC(=O)CC[C@]4(C)[C@H]3CC[C@@]21C`, for which the Potency in [1] was 10.3 µM (active); in [3] it was 21.1 µM (active). In addition, the Potency result in [2] is “inactive”.
For the compound `CC(=O)OC/C=C(C)/C=C/C=C(C)/C=C/C1=C(C)CCCC1(C)C`, the Potency entry in [1], in [6], in [2] and in experiment [4] was “inactive” in each case.
For the compound `OCCCc1ccccc1`, the Potency result in experiment [1], in experiment [2], in experiment [3], in experiment [4] and in [5] was “inactive” throughout.
Consider `O=C(O)CCCC[C@@H]1SC[C@@H]2NC(=O)N[C@@H]21`, for which the Potency entry in experiment [1], in experiment [6], in experiment [2], in experiment [3], in [4] and in [5] was “inactive” throughout.
Consider `Cc1ccccc1N1CCN(CCc2nnc3n2CCCC3)CC1`, for which the Potency entry in experiment [1], in experiment [6], in [3], in experiment [4] and in experiment [5] was “inactive” throughout.
For `OCc1cccnc1`, the Potency result in [1], in [6], in [3], in experiment [4] and in experiment [5] was “inactive” in each case.
As to `C[C@@]12CCC[C@H]1[C@@H]1CC[C@H]3C[C@@H](O)CC[C@]3(C)[C@H]1CC2`, the Potency entry in experiment [1], in experiment [2], in [3] and in [4] was “inactive” throughout.
Regarding `COc1cc(C(=O)NC2CCCNC2)cc(OC)c1OC` (centres undefined), the Potency result in experiment [1], in experiment [6], in [3], in experiment [4] and in experiment [5] was “inactive” in each case.
As to `CC(CC1c2ccccc2CCc2ccccc21)CN(C)C` (centres undefined), the Potency entry in experiment [6], in experiment [2] and in experiment [3] was “inactive” throughout.
Turning to `CN(C)c1cc2c(Nc3ccc4c(cnn4Cc4ccccc4)c3)ncnc2cn1`, the Potency entry in [7], in experiment [6] and in experiment [8] was “inactive” in each case. The compound was classed as inactive in experiment [9].
